Measurements from PubChem BioAssay AID602243 (Broad Institute, 2012).
This is one part of the list. The source made the active and inactive calls. No rule for the calls is given here.

Test: V. cholerae lux activation without autoinducers – BH1578 luxS cqsA deficient, cherry-pick, plate reader, dose response (AID 602243)
Settings: V. cholerae BH1578 lux reporter, luminescence, 6 h; series mostly up to 50 µM; activation: at the top concentration
In the case of `CCCn1nnnc1NCc1ccc(CC)cc1`, the “activation” value is reported as 4240% (inactive).
In the case of `CC(=O)N1CCN(C(=O)c2cc(-c3ccc(Cl)s3)nc3ccccc23)CC1`, the “activation” value is reported as 0.973% (inactive).
For `CCC(C)(C)n1nnnc1CN1CCN(c2nc3ccc(C)cc3cc2C#N)CC1`, the “activation” value was 0.074% (inactive).
For `CCOc1ccc(CCNC(=O)C2CCN(c3ccc(N4CCOCC4)nn3)CC2)cc1OCC`, the “activation” value was 0.22% (inactive).
In the case of `COCCn1nnnc1CN1CCC(NC(=O)Nc2cccc(OC)c2)CC1`, the “activation” value is reported as 0.222% (inactive).
In the case of `O=C(CN1CCC(O)(c2cccc(C(F)(F)F)c2)CC1)NCCc1ccccc1`, the “activation” value is reported as 217% (inactive).
With `O=C(Cc1ccc2c(c1)CCCC2)Nc1ccccc1Cl` the “activation” value was 20.6% (inactive).
For `CC1CN(C(=O)COC(=O)c2cccc(NS(=O)(=O)c3ccccc3)c2)CC(C)O1` (stereo not drawn), the “activation” value was 0.085% (inactive).
With `COc1cc(S(=O)(=O)N(Cc2cccs2)C2CC2)ccc1-n1cnnn1` the “activation” value was 0.162% (inactive).
With `Cc1onc(-c2ccccc2)c1C(=O)N1CCOCC1` the “activation” value was 0.2% (inactive).
For `Cc1cccc(C(=O)OCC(=O)NCC(C)C)c1O`, the “activation” value was 1270% (inactive).
In the case of `COc1ccc(N(CC(=O)NC2CCCCC2)C(=O)CNC(=O)c2ccco2)c(OC)c1`, the “activation” value is reported as 0.776% (inactive).
In the case of `COc1ccccc1CCNC(=O)C(=O)NCCC1CCCCN1S(=O)(=O)c1cccs1` (stereo not drawn), the “activation” value is reported as -0.142% (inactive).
For `COc1ccc(Cl)cc1NC(=O)COC(=O)c1ccc(Br)o1`, the “activation” value was 1.99% (inactive).
With `O=C(Nc1ccc2oc(-c3ccc4ccccc4c3)nc2c1)c1cccs1` the “activation” value was -0.042% (inactive).
In the case of `O=C(NCCS(=O)(=O)N1CCN(c2ccccc2)CC1)c1ccco1`, the “activation” value is reported as 0.155% (inactive).
For `NC(=O)c1nsc(C(=O)N(CC(=O)NCc2ccc(F)cc2)Cc2ccco2)c1N`, the “activation” value was 0.105% (inactive).
With `COc1ccc(OCc2cn3c(C)cc(C)nc3n2)cc1` the “activation” value was 327% (inactive).
